This passage reports Percent Effect results from ChEMBL document CHEMBL3988442, “University of Dundee, Small-Polar-MMV Screening Library” (2021).

SMILES strings stand for the structures.

For one assay, the target named is T1, Aspartate--tRNA(Asp/Asn) ligase (Mycobacterium tuberculosis (strain ATCC 25618 / H37Rv)) (UniProt P9WFW3). Note: in the data most compounds retested in dose-response had high values.
T1 sequence (whole entry): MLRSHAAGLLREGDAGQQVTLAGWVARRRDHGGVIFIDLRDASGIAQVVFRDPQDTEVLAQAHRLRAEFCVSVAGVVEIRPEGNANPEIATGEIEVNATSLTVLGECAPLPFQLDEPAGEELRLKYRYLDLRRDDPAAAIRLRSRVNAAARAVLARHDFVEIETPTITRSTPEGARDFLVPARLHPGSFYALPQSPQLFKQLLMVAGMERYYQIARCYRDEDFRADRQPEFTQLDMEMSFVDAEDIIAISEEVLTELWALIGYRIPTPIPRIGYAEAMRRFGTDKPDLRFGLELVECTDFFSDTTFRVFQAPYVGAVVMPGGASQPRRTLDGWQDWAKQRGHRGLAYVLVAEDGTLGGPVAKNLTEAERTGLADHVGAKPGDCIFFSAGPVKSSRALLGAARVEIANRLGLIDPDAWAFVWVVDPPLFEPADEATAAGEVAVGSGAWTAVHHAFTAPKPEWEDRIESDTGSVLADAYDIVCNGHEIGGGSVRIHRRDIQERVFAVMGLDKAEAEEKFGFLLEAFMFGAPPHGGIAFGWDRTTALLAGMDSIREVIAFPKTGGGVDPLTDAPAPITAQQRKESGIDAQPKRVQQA
Briefly: Assay for Asp RNA synthetase-1 from Mycobacterium tuberculosis. Format: functional. Further details: scale not given: direction of the effect not stated beside the values. To be noted: 30 µM.
On to `Cn1cc(C[C@H]2[C@@H](O)CCN2C(=O)C2CC=CC2)cn1`, for which the Percent Effect was 7.16%.

Take `Cn1cc(CN2CCC3(CCCN(Cc4ccccn4)C3)CC2)cn1`: the Percent Effect was -0.638%.

On to `O=C(NC1CCCC1)NC1CCC(C(=O)N2CCSCC2)CC1` (stereo not given), for which the Percent Effect was determined as 1.78%.

As for `CCc1n[nH]c(C2CN(C(=O)c3nc(C)n4ccccc34)CCO2)n1` (stereo not given), the Percent Effect turned out to be 2.55%.

In the case of `CCn1cc(NC(=O)NCC(O)CN2CCCCC2)cn1` (stereo not given), the Percent Effect is -0.173%.

Turning to `O=C(Cc1ccsc1)NCC1OCCc2cn(CC3CC3)nc21` (stereo not given), the Percent Effect was 1.47%.

Regarding `Cc1ccc(-c2nc(CCNC(=O)CCN3CCOC3=O)co2)cc1`, the Percent Effect was -1.93%.

With `CCOCC(O)CN1CCN(C(=O)c2ccc(OC)cc2F)CC1` (stereo not given), the Percent Effect is -10.1%.

For `O=C(Nc1cnn(CCN2CCOCC2)c1)c1ccccn1`, the Percent Effect was -1.48%.

Regarding `Cc1ccc(S(=O)(=O)N2CCOc3ccccc32)cc1C(N)=O`, the Percent Effect was 0.611%.

On to `CCN(C1CCS(=O)(=O)C1)S(=O)(=O)c1cccc2cc(C)cnc12` (stereo not given), for which the Percent Effect was -1.66%.

For the compound `CS(=O)(=O)NCC1CCCN(C(=O)COCC(F)(F)F)C1` (stereo not given), the Percent Effect was -4.43%.

Regarding `CCC1(CO)CCCN(c2ncccc2C#N)C1` (stereo not given), the Percent Effect is -1.73%.

For `CCOC[C@@H]1CCC[C@@]12CN(Cc1nccs1)CCO2`, the Percent Effect was -0.28%.

Consider `CC(NC(=O)CCn1cncn1)c1nnc2n1CCCCC2` (stereo not given), for which the Percent Effect is -0.486%.

As for `Cc1ccc(CN2CC3(CCN(C(=O)c4cscn4)C3)C2)s1`, the Percent Effect is -2.67%.

Take `CC(C)n1cc(CN2CCCN(C(=O)c3ccc[nH]3)CC2)cn1`: the Percent Effect is -3.14%.

Consider `CC(=O)N1CCCC(Cc2cncc(Br)c2)CC1` (stereo not given), for which the Percent Effect is -0.223%.

For the compound `Cc1cc(C)n(CC(=O)N2CCC(c3nc(C)no3)CC2)n1`, the Percent Effect is 3.56%.

As for `Cc1cccc(NS(=O)(=O)c2cc(C(=O)O)oc2C)c1Cl`, the Percent Effect was -1.97%.

The target of the next assay is Shiga toxin 2 (Escherichia coli O157:H7) (UniProt P09385+P09386). Briefly: E. coli 0.157:H7 Shiga Toxin SOP - stx2 screening assay. Format: functional. Further details: scale not given: direction of the effect not stated beside the values. The settings on record: 30 µM.
For the compound `Cc1cn(-c2ccccc2)nc1NS(=O)(=O)c1cc(C(=O)O)cs1`, the Percent Effect is -40%.

`CCCn1ccc2ccc(NC(=O)N(C)CCOC)cc21`: the Percent Effect was -13.1%.

With `CC(C)CN1CCCC2(CCN(C(=O)c3cnccn3)C2)C1` (stereo not given), the Percent Effect is -7.5%.

As to `Clc1ccc2cccnc2c1CN1CCCC1Cn1cncn1` (stereo not given), the Percent Effect is 0.609%.

As for `Cc1nc([C@@H]2C[C@@H]3CCN(C(=O)c4occc4C)C[C@H]3O2)no1`, the Percent Effect was -14.5%.

On to `Cc1cnn(CC2CCCCN2Cc2nnc(-c3ccco3)o2)c1` (stereo not given), for which the Percent Effect came to 2.18%.

On to `Cc1cc(N2CCN(Cc3ccccc3)CC(O)C2)cc(C)n1` (stereo not given), for which the Percent Effect was -16.3%.

Take `CNc1nc2c(s1)C(c1c(F)cccc1Cl)CC(=O)N2` (stereo not given): the Percent Effect stood at 3.13%.

Regarding `Cn1cc(CN2CCCC23CCN(C(=O)c2cccn2C)CC3)cn1`, the Percent Effect is -10.8%.

Consider `Cn1cnc(S(=O)(=O)NCCN2CCCCCC2=O)c1Cl`, for which the Percent Effect was 17.3%.

Consider `Cc1nc(C)n(CC2CN(c3nnc(C)c(C)c3C#N)CCO2)n1` (stereo not given), for which the Percent Effect came out at 27.3%.

In the case of `O=C(CCNc1ncccn1)N1CCCC(n2ccnc2)C1` (stereo not given), the Percent Effect is -9.67%.

In the case of `CC(C(=O)N1CCN(c2cnccn2)CC1)n1cncn1` (stereo not given), the Percent Effect was 2.13%.

Turning to `Cn1cc(N2CCCC(NCc3cccc4c3OCCCO4)C2)cn1` (stereo not given), the Percent Effect was determined as 22.1%.

Turning to `COc1ccc(NC(=O)N2CCCC2c2ccco2)cc1OC` (stereo not given), the Percent Effect is -11.9%.

`Cc1ccc(S(=O)(=O)N2C[C@@H]3C[C@@H](NC(=O)C(C)(C)C)[C@@H]3C2)cc1`: the Percent Effect was 6.78%.

As to `Cc1ncsc1C(=O)NCCSCCCO`, the Percent Effect is -35.1%.

On to `CC(C)c1n[nH]c(C2CN(C(=O)CCn3ccccc3=O)CCO2)n1` (stereo not given), for which the Percent Effect is 10.2%.

Consider `Cn1ncc2c(=O)[nH]c(N3CCN(C(=O)c4ccsc4)CC3)nc21`, for which the Percent Effect turned out to be 13.3%.

Turning to `COc1ccc(C2CC(=O)Nc3c2cnn3C)cc1` (stereo not given), the Percent Effect is -21.4%.

As to `Cn1cc(C[C@H]2[C@@H](O)CCN2C(=O)C2CC=CC2)cn1`, the Percent Effect was -21.6%.

For the compound `Cn1cc(CN2CCC3(CCCN(Cc4ccccn4)C3)CC2)cn1`, the Percent Effect is -6.22%.

For the compound `O=C(NC1CCCC1)NC1CCC(C(=O)N2CCSCC2)CC1` (stereo not given), the Percent Effect is -37.4%.

Take `CCc1n[nH]c(C2CN(C(=O)c3nc(C)n4ccccc34)CCO2)n1` (stereo not given): the Percent Effect is -2.71%.

As for `CCn1cc(NC(=O)NCC(O)CN2CCCCC2)cn1` (stereo not given), the Percent Effect turned out to be 21.2%.

For `O=C(Cc1ccsc1)NCC1OCCc2cn(CC3CC3)nc21` (stereo not given), the Percent Effect is -11.5%.

On to `Cc1ccc(-c2nc(CCNC(=O)CCN3CCOC3=O)co2)cc1`, for which the Percent Effect is -45.5%.

As to `CCOCC(O)CN1CCN(C(=O)c2ccc(OC)cc2F)CC1` (stereo not given), the Percent Effect was -5.15%.

With `O=C(Nc1cnn(CCN2CCOCC2)c1)c1ccccn1`, the Percent Effect was 19.4%.

For `Cc1ccc(S(=O)(=O)N2CCOc3ccccc32)cc1C(N)=O`, the Percent Effect was -48.3%.

Take `CCN(C1CCS(=O)(=O)C1)S(=O)(=O)c1cccc2cc(C)cnc12` (stereo not given): the Percent Effect was 30.4%.

Take `CS(=O)(=O)NCC1CCCN(C(=O)COCC(F)(F)F)C1` (stereo not given): the Percent Effect was -24%.

As to `CCC1(CO)CCCN(c2ncccc2C#N)C1` (stereo not given), the Percent Effect is -8.75%.

On to `CCOC[C@@H]1CCC[C@@]12CN(Cc1nccs1)CCO2`, for which the Percent Effect was determined as 13.3%.

`CC(NC(=O)CCn1cncn1)c1nnc2n1CCCCC2` (stereo not given): the Percent Effect was -13.7%.
